The full list was thinned out, with hits kept by preference.
Pf Dd2 growth – inhibitors of Plasmodium falciparum Dd2 growth; P. falciparum Dd2 growth, SYBR Green, 72 h; Potency, µM (series often up to 28.9 µM), actives largely listed as inhibitors; actives 4.3% (n = 120,000); AID 1347417; active means well fitted inhibition curve with a large enough effect; further: nearly all actives have a fitted effect of over 65% in size
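Readout: SYBR Green fluorescence, 485 nm excitation, 535 nm emission, after ~16 h lysis at 37C. Before that, Dd2-infected red cells (2.5% hematocrit) grew 72 h with compound, 29 uM top final concentration.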
Numbers stand for hits; . = inactive; [ ] = another dose, or the depositor's remark.

SMILES	Pf Dd2 growth
CCCCNC(=O)CSC1=Nc2ccccc2C2=NC(CCC(=O)NCc3ccccc3OC)C(=O)N12 (stereo not given)	.
OC1(CN2CCN(C(c3ccccc3)c3ccccc3)CC2)CNCCOC1 (stereo not given)	6.31µM
Brc1ccc(-c2ccc(CNCCSc3nnnn3-c3ccccc3)o2)cc1	.
O=C1CCN(C(=O)C2CCCCC2)CCCC(C(=O)NCc2ccccc2)CCN1 (stereo not given)	.
O=C1NCc2ccccc2CC12CCN(Cc1c(Cl)cncc1Cl)C2 (stereo not given)	.
O=C(C1CCCC1)N1CC2(CCN(Cc3cccnc3)CC2)Cc2ccccc21	10µM
CS(=O)(=O)NC[C@H]1O[C@@H](CO)[C@@H](O)C1N1CCN(c2ccccc2)CC1 (stereo not given in full)	.
Cc1cnc(CCNC(=O)c2ccnn2C)n1C1CC1	.
COCCNC(=O)[C@@H]1C[C@@H](O)CN1C1CCN(C(=O)c2ccccc2F)CC1	.
O=C(NC1CCCCC1)N1CCCCCC1c1nc(-c2ccncc2)no1 (stereo not given)	.
CCN1CCC(N(Cc2cccc(OC)c2)C(=O)Nc2ccc(C)cc2Cl)CC1	.
COc1ccc(-c2cn3c(n2)CO[C@@H](CNS(=O)(=O)c2ccc(C)cc2)C3)cc1	12.6µM
COCCNc1ncnc2onc(-c3ccc(F)cc3)c12	.
COc1cccc(Nc2cc(-c3cccs3)nc3c(C)noc23)c1	.
O=C(NCc1ccco1)c1ccc(CN2C(=O)NC3(CCS(=O)(=O)CC3)C2=O)cc1	.
OC1(CN2CCN(c3cnccn3)CC2)CNCCOC1 (stereo not given)	.
CC(C)CCNC(=O)c1cc(-c2ccc(Br)s2)nc2ccccc12	.
COC(=O)c1scc(-c2ccc(C)cc2)c1S(=O)(=O)Nc1cc(C)c(Cl)cc1OC	8.9µM
COc1ccccc1CC(=O)N1CCCc2ncc(C(=O)N(C)c3ccccc3)cc21	.
COc1ccc(-c2noc(C(=O)O)c2[C@@H](C)NC(=O)c2cc(C)n(C)n2)cc1	3.2µM
COc1cccc(CNC(=O)N2CC(c3noc(-c4ccncc4)n3)C2)c1	8.9µM
Cc1ccccc1CN1CCC(CNc2ncnc3onc(-c4ccc(Cl)cc4)c23)CC1	8.91µM
CCn1c2c(c(=O)n1-c1ccccc1)CCN(C(=O)c1scnc1C)C2	.
COc1ccc(OC)c(NC(=O)Cn2nc3c(cc2=O)CCCCC3)c1	.
Cc1nc2c(c(-c3ccc(O)cc3)n1)CN(Cc1ccc(C(F)(F)F)cc1)CCC2	0.89µM
SMILES	Pf Dd2 growth
COc1cc(NC(=O)Cn2c(-c3ccccc3)nc(C)c(CCO)c2=O)cc(OC)c1	8.91µM
CCN(Cc1cnn(CC)c1)C(=O)c1ccc(N2CC3CC(C2)[C@H]2CCCC(=O)N2C3)nc1 (stereo not given in full)	.
Cc1noc(-c2cn(C3CCN(C(=O)c4ccc[nH]4)CC3)nn2)n1	.
CC(C)c1noc([C@@H]2C[C@H]3C(=O)NCCCCCCN(C(=O)c4cccc(C#N)c4)[C@H]3C2)n1	.
CCN1C(=O)c2ccccc2S(=O)c2ccc(C(=O)N3CCN(c4ccccc4)CC3)cc21 (stereo not given)	.
O=C(O)c1cc2c(s1)CCN(C(=O)c1ccc(F)cc1)C2	.
CCn1c2ccc(F)cc2c2nnc(SCCN3CCCCC3)nc21	12.6µM
CCCc1nnc(C[C@@H]2C[C@@H](C(C)C)[C@H](CN3CCC(CO)CC3)C=C2C)o1	10µM
CN(Cc1ccc(-n2cccn2)cc1)C(=O)c1ccccc1C1CCNC1 (stereo not given)	.
O=C(NC1CCCN(c2cc(-c3ccccc3)[nH]n2)C1)c1c[nH]c2ccccc12 (stereo not given)	.
Cn1cc(CN2CCN(C(=O)Cc3ccccc3)CC2)ccc1=O	.
O=C(C1CN(c2ccc(Cl)cc2)C(=O)N1)N1CCN(Cc2ccccc2)CC1 (stereo not given)	.
COc1ccc(NC(=O)Cn2nc3n(c2=O)CCCC3)cc1OC	.
COc1ccccc1Nc1ncc2c(n1)CN([S+](=O)([O-])c1ccccc1)CCN2	.
COc1ccc(-c2nn(-c3ccccc3C)cc2CN2CCN(C)C(=O)[C@@H]2C)cc1F	.
CCOC(=O)c1ccc2c(c1)N(Cc1cc(C)ccc1C)C(=O)c1ccccc1S2(=O)=O	.
CC(C)n1cc(CN2CCC(Oc3ccc(C(=O)NC4CCCC4)cc3Cl)CC2)cn1	.
COc1ccc(C(=O)N2CCCCCCNC(=O)CC2)cc1F	.
Cc1ccc2nc(-c3ccccn3)c(Nc3ccccc3C)n2c1	8.9µM
CCOC(=O)c1oc2ccc(S(=O)(=O)n3nc(-c4cc(OCC)c(OCC)c(OCC)c4)cc3N)cc2c1C	10µM
COc1ccccc1C(=O)N1CCC2(CC1)N(C)C(=O)CS2(=O)=O	.
COc1cc(OC)c(OC)cc1CN1CCC(O)(CN2CCCC2)CC1	.
Cc1ccccc1CN1CCc2nc(C(=O)N3CCOCC3)oc2CC1	.
Cc1cccc2c1nc1n2[C@@H](CNC(=O)c2ccncc2)COC1	.
O=C(c1ccc(C(F)(F)F)cc1)N1CCC2(CC1)COc1ccccc1CN2	.
SMILES	Pf Dd2 growth
Oc1ccccc1-c1cnc2n[nH]c(-c3ccc4c(c3)OCO4)c2n1	11µM
Cc1c(-c2ccccc2)c(=O)oc2c(CN3CCOCC3)c(O)ccc12	8.9µM
COc1ccc(Cn2ccn(Cc3cccc(C)c3)c(=O)c2=O)cc1	.
Cc1ccc(C)c(NC(=O)c2ccc3c(c2)CCN3S(=O)(=O)c2ccccc2)c1	.
CC(C)NC(=O)CCC1CCN(C(=O)c2ccccc2F)CC1	.
CC1(c2ccccc2)N(Cc2ccccc2C#N)C(=O)OC12CCN(C(=O)Cc1cccc(F)c1)CC2 (stereo not given)	11µM
COc1cccc(Cc2nc(C3CC(=O)N(C4CCCCC4)C3)no2)c1 (stereo not given)	.
Cc1cnc(C2CCC2)n1C1CCN(C(=O)C2(c3ccccc3)CC2)CC1	12.6µM
COc1cc(C)c2c(c1C)C[C@H](C(C)C(=O)N1CCN(CCO)CC1)CC2 (stereo not given in full)	.
CN1CCC(Nc2ccc3c(n2)CN(Cc2ccc(F)cc2)C(=O)CO3)CC1	.
COc1cc(OC)cc(-c2onc(C)c2C(=O)NCCCOC(C)C)c1	.
COc1ccc(OC)c(CCNC(=O)c2ccc3c(c2)N(Cc2ccccc2)CCS3)c1	.
Clc1ccc(C2Cn3nnc(-c4nc(-c5cccc(Cl)c5)no4)c3CO2)cc1 (stereo not given)	.
CCOc1ccccc1NC(=O)c1c(NC(=O)COc2ccccc2)sc2c1CCCC2	.
Cc1cccc(CN2CCN(C(=O)c3cnc4ccccn4c3=O)CC2=O)c1	.
CNC(=O)[C@@H]1CN(C(=O)CCc2ccc(OC)c(OC)c2)C[C@H]1CO	.
CCc1ccccc1NC(=O)CCn1nc(C)c2c(C)n(-c3ccccc3)nc2c1=O	.
CC(=O)N1CCC(n2c(C)cnc2C2CC2)CC1	.
COc1ccc(-c2noc([C@@H](C)NC(=O)c3cc(C)n(C)n3)c2C(=O)O)cc1	.
COc1cccc(-c2nc3c([nH]2)CC(C)(C)CNC3=O)c1OC	.

Screens from PubChem BioAssay.
